Results on 18 compounds are retold here after ChEMBL document CHEMBL3988442, “University of Dundee, Small-Polar-MMV Screening Library” (2021).

In experiment [1] the target is T1, Aspartate--tRNA(Asp/Asn) ligase (Mycobacterium tuberculosis (strain ATCC 25618 / H37Rv)) (UniProt P9WFW3). Further: in the data most compounds retested in dose-response had high values.
T1 sequence (whole entry): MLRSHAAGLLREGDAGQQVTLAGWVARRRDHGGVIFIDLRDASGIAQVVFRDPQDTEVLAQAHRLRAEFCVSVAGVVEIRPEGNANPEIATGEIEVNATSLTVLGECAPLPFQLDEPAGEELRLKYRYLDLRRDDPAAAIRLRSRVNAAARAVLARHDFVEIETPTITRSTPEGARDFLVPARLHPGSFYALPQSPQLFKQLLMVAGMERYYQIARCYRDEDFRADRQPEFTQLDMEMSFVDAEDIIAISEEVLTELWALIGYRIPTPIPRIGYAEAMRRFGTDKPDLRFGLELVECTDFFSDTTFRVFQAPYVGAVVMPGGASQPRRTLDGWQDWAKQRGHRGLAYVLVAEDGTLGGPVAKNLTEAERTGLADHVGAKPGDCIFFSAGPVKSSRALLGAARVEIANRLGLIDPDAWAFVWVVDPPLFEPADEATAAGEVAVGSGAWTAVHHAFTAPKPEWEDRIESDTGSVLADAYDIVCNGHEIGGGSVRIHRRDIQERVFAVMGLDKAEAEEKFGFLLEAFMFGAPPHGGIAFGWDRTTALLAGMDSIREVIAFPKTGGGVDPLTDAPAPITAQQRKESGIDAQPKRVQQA
The experiment in a line: Assay for Asp RNA synthetase-1 from Mycobacterium tuberculosis. Type of experiment: functional. Set-up: scale not given: direction of the effect not stated beside the values. The note with it: 30 µM.

Experiment [2] has as its target Shiga toxin 2 (Escherichia coli O157:H7) (UniProt P09385+P09386). The experiment in a line: E. coli 0.157:H7 Shiga Toxin SOP - stx2 screening assay. The format is functional. Details: scale not given: direction of the effect not stated beside the values. To be noted: 30 µM.

As to `CC(C)n1ccnc1CN1CCCN(C(=O)CC2C=CCC2)CC1` (stereo unspecified), the values for the Percent Effect in experiment [1] and in experiment [2] were 1.91% and -0.917%, respectively.

For the compound `Cc1ccccc1Oc1ncccc1CNS(C)(=O)=O`, the Percent Effect was -3.12% in experiment [1] and -11.9% in experiment [2].

Take `COc1c(CNCc2ccc(N(C)C)nc2)c(C(C)C)nn1C`: the Percent Effect in experiment [1] worked out at 0.0333%; in experiment [2], 14%.

In the case of `CC(C)n1cc(C(=O)N2Cc3ccccc3OC3(CCOCC3)C2)cn1`, the values for the Percent Effect in experiment [1] and in experiment [2] were -1.29% and -21.7%, respectively.

Take `Cn1ccc(C(=O)N2CCN(c3cc(C#N)ccn3)CC2)cc1=O`: the Percent Effect in experiment [1] came out at 3.75%; in experiment [2] it was 1.09%.

Regarding `c1cc(CNCC2CNc3ccnn3C2)cc(N2CCCCC2)n1` (stereo unspecified), the figures for the Percent Effect in experiment [1] and in experiment [2] were -2.55% and -110%, respectively.

For `C[C@@H]1CN(C(=O)c2ccsc2)C[C@]12CCN(c1ccsc1)C2=O`, the values for the Percent Effect in experiment [1] and in experiment [2] were -1.75% and 1.46%, respectively.

Turning to `CC(NC(=O)N(C)Cc1ccc(Cl)s1)c1ccccn1` (stereo unspecified), the Percent Effect in experiment [1] was -2.02%; in experiment [2], -6.3%.

For the compound `CN1CCN(C(=O)c2ccc(=O)n(C)c2)Cc2ccccc21`, the Percent Effect in experiment [1] is -5.51%; in experiment [2] it was -29.2%.

On to `CCn1ccnc1CN1CCN(C(C)C(=O)NC2CCCCC2)CC1` (stereo unspecified), for which the values for the Percent Effect in experiment [1] and in experiment [2] were -1.01% and 22%, respectively.

For the compound `COCC1CN(C(=O)COc2ccccc2)Cc2cn(C)nc21` (stereo unspecified), the values for the Percent Effect in experiment [1] and in experiment [2] were 1.18% and 0.0839%, respectively.

For the compound `O=C(CCc1cccs1)N1CCC(N2CCNC2=O)CC1`, the figures for the Percent Effect in experiment [1] and in experiment [2] were -2.08% and -4.13%, respectively.

Consider `Cc1nccc(C(=O)N2CCCN(Cc3cnn(C(C)C)c3)CC2)n1`, for which the Percent Effect in experiment [1] is -2.77%; in experiment [2] it was -13.2%.

For `Cn1ccnc1CN1CCN(CC(O)c2cccc(F)c2)CC1` (stereo unspecified), the Percent Effect amounted to 1.53% in experiment [1] and 14% in experiment [2].

Take `CCOc1ccc(Cl)cc1CNCCCn1ccnc1`: the Percent Effect in experiment [1] is 0.842%; in experiment [2], -32.5%.

`CC(=O)N1CCCC1c1ccc(-c2c(C)noc2C)cn1` (stereo unspecified): the Percent Effect in experiment [1] is -1.44%; in experiment [2], -2.58%.

Consider `O=C1CN(Cc2nnc(-c3ccccc3Br)o2)CCN1`, for which the Percent Effect in experiment [1] was -4.51%; in experiment [2] it was -24.1%.

Consider `COCc1ccc(CNC(=O)C2=NN(c3ccccc3)C(=O)CN2)cc1`, for which the Percent Effect in experiment [1] was 16.6%; in experiment [2] it was -18.1%.
